Whole data set: some 2,700 sequences, median “arbitrary fluorescence units” near 4,100, cut for the highest 2% near 54,000. For the sample, the highest values were picked, then their nearest neighbours and some sequences at random.
Biological target: T1, ETS1 (UniProt P14921)
T1 sequence: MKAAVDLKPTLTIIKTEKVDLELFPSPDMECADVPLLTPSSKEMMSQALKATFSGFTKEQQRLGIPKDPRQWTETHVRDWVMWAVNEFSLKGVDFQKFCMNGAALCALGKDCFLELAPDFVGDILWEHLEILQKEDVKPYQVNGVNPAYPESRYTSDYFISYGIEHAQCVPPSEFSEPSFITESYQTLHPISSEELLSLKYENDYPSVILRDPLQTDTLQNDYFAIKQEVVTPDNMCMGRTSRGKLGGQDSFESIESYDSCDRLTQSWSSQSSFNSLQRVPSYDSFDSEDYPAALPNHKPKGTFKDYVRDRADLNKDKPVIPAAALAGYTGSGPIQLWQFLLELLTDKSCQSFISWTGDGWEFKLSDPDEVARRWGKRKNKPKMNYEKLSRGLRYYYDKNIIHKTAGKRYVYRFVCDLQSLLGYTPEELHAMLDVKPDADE
Experiment: ETS1 binding intensity (PBM fluorescence) (arbitrary fluorescence units); higher = stronger binding
Details: ETS1 concentration 10 nM
Method: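 gcPBM on wild-type 36-bp genomic probes with two neighbouring ETS1 sites (4-24 bp apart). Recombinant human ETS1 (10 nM) was detected with anti-ETS1 antibody fluorescence. Values are medians over 3 replicate spots. The probes sit in constant array flanks that are not printed.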

In order of falling ETS1 binding intensity:
1. TCTACTTCCGGTTTGCCTGTGAATTCTTTCCTGGGC  153000
2. AGCAACTTCCGGTGCGCTTAGCGTTACTTCCGGCGC  116000
3. GTCACTTCCGGCCCCGAGTTCGAGCCGCTTCCGGGT  115000
4. CCACTTCCGGCATGCGCAGGGACGCACCTTCCGGCT  109000
5. ACAACTTCCGGCTGTAAAGATGGCGGCTTCCTAGTG  96400
6. GACACAACTTCCGGCTTCTGGCGGCGGAAGAGGACA  90100
7. GAGCACGACTTCCGGCCTGAAAAGGAAGTCTCCTCC  89000
8. GTCACTTCCGGCGCCCGCCTACACGCACTTCCGTTC  88200
9. ACGTCACTTCCGGCGCCGGGGCTCACTTCCTGGTGC  87500
10. GCGGTTACTTCCGGTCACTTTCGCCGGAACCTGACT  86200
11. TTTTATTTCCGGTTCTGAGGACGCCGCGGAAGCGGG  78400
12. GCTGCAACTTCCGGTGCGCTAGCCGGAAACGCGGGT  78200
13. CCCACTTCCGGCAACAAGATAGAGCACTTCCGTCAA  77600
14. CGTCACTTCCGGCGCCGCGTGAGGCCTTCCGGTGCC  73900
15. TTCATTTCCGGCGGCGGAGGCGGCAGTTTCCTAAGC  73000
16. GGCTCACTTCCGGCCTCAGAGCCGCTTCCGGCGCGC  71400
17. TGATTTCCGCTTTCTCCCCAGTGATTGCTTCCTTCA  68300
18. AGACTTCCGTTCTGGCTCTCACTCTAGTTTCCTGGT  67500
19. TGAGCTATTTGACTTCCGGTTTCCTGCCCCATTTAA  63200
20. ACAACTTCCTGTTACACAAGACAGGTATTTCCTCAT  59800
21. CACCACTTCCTGTTTCTGAGTCATCAGGAAGGTAAT  58900
22. GGACCGGAAGTGCCTCCTGCGGAGGCAGGAAGTCCC  58700
23. GCACCGGAAGTGACCGCCTCGCGGCTGCTTCCTCTC  57700
24. CGGGACCGGAAGTGACGCAGAGAAGTTTCCGGGACT  56800
25. TGTTTACTTCCGGCTTTTCGCCTAATTCCGGCGGCC  55000
26. CGGACCGGAAGTTGGGGTGACGCAATTTCCGGCGCG  54200
27. GGAGCACTTCCGCTGGACGCACGCACTTCCGGCCCC  50800
28. GCCCTTCCGGTTATTTCCCTTCCTGTTTGTCTGCCT  48700
29. GAGGGTAACTTCCTGTTTCTGCCTTCCGGGTTTGAG  47100
30. GGGCACTTCCGGGGCCGGCGCCCAGAGTTCCGGGAG  46800
31. GCCCGAGCCGCTTCCGGGTACTTCCGGCGGCCGCGG  39600
32. CGCCGCCGGAAGTGCCTGGCCTCACTTCCGGTCAGA  37200
33. CTCAACTTCCGGAGGCGGCAGACTTTTTCCGTCAAG  36700
34. TCAACATCCTGCTTCTCAGGGCACCACAGGAAATGT  36600
35. CCATTCATTTCCTGCCTCCCCGAGTTCCGGCTGCGG  35800
36. TTACACTACTTCCGCCGCCTCACTTCCGGTGACGCG  34100
37. TGCCAAGTTACACTTCCTGTTTCCTCTCTGTGTGCC  31700
38. TCCTCCTCACTTCCGCCGGAGCGGAAACGGTGAGGA  31200
39. GAGCGGAAGTGGAAAAGACTAACTTCCGGCCTCGGG  30600
40. ATTTTCGGTCTTCCGGTCAGCCGGAACCACTCACAC  29800
41. GCGCTTCCGGGACGCAGGAGGCATCTGCATCCGGGG  29000
42. ACCAGGGCTGCTTCCTCACATTTCCGGTCCTGAAAA  27700
43. TGAATGCTGTCATTTCCGCTTCCGCCTCCTTCTTTC  26500
44. ACAGCATCCGGAGCGCCGACGCGGGACCGGAAGTGA  26000
45. CATTTACCACTTCCTGAGGTCATTTCCTGTTTTCTT  25800
46. AGCCCCACCATTTCCTGTGACTTCCTGGAGCCTGGC  25600
47. GCTCCGCCCCCGGAAGCCTCACTTCCGGGCGCGAGC  25300
48. TGACAAGAGCCGGAACCGTCACTTCCGGCGGCGCGG  24700
49. CGGCCCTTCCATTTCCTGCCTTCCTGCCTGCATTTG  24200
50. GGGGACCGGAAGCCAGCGGCAACAACTTCCGGCGGG  23100
51. CAACTTGTCGGAGCGGAACTTCCGGCGTCCTCCCTG  22800
52. CACGGTGATTTCCTGTAAACAACAGGAAATGTACAG  22700
53. GGGTCTTCCGGCCCTCTCGAAAATCATTTCCGGCAT  22500
54. GGCGGCGACGGAAGTGAAGTCACTTCCGGGCTGGGG  21300
55. TGCCCGGCTTCCGGGTGGCTGCGCGGAAGCGCGGTG  20900
56. ACCGCCCGGAAGTGACGCGCCCGCGCATCCGGCCAC  19800
57. CGCCGGAAGTGGTCGCGGGTCGTTCTGCTTCCTGCC  18000
58. AGCACTTCCTCAATTTCTGGCTCTACAGGATATTTC  16100
59. TTATTCTGTTTCCGGCAGTTTTACTTCCGTTTGTTT  15900
60. TCGGACCGGAAGGAGTTGTTGGCGCTTCCGGTGGCC  15900
61. GTTTTCAGTTGCCTTCCGGTTTCCTGCTGTGATAAC  15800
62. AGATCGCTGGCTTCCTGTGTTTTTCCTGGACTCAGG  14800
63. TCGGGCCCTGGCTTCCGTCACTTCCGCCCGTGCCTG  14700
64. CTCGCAGGCTTCCCGGCTGCAACTTCCGGCGCATGC  14600
65. GCTTGGCAGTCAGGAAGGACTTCCTGTTTCTGCTTC  14400
66. CGGGAGCAGCGGAAGTCATTAACATCCGCGGTTGTG  12500
67. CTCTGTGACTTCCTGGAGACTCACTTCCTAGATGAG  11300
68. CTGCTACAGGAAATCGCTTGTTATTTCCTGTAATGC  10900
69. GACAGTTTCCTCTTTCACACTAGAATATCCTGTTGT  10900
70. CTTCGCCTTCCGCTGTGAATAATAGCTTCCTGAGGC  10100
71. TGCGCCCCGTGCTTCCTGCCATCCTGTGCTCTCTGC  9740
72. AGAAGCACACAAGGAAGTGTTTCCGGGACAGAGGGT  9030
73. GACCGCAGGAAGGGACGCGGCCGCACTTCCGGCGAC  8620
74. GCGCTTCGGGCCCTTCCGGCTTCCCGGGCCTCCCGG  8330
75. GCGCCGCCTCAGTTCCGCGGCTTCCGGCCACAGAGT  8030
76. CCTCCCGGAAGCCGCTGGCCCGCGCCGGAAAAGGTG  7300
77. GCGGCTTGGGCCTTCCGGCTTTCCGTCCGCCGCGGC  7060
78. GCCTTCAATTTCCGTAGGGAACCTTCCTCCCAGTGA  6860
79. GTCACCACATCCTGAGGCTTCTCATTTCCTTTCTAC  6290
80. ACCCGGAAGCGCTTCACCCAGCCTGAGCGGAAGAAC  5640
81. CGGCCTCTTCCGCGAGCCCGCGCGCCGGAAGTGGAA  5440
82. GGCCGCTTCCGAGCGCCGCCAACCGCTTCCGGGTTC  5250
83. AACGTCCAGGAGGAAGTCAATTTCCTGGCCCTCAAT  5100
84. GCGCCTGATTCACTTCCCTCTTCCGCTCTGAGGCGT  4680
85. TGGCGGAGGCGCCGGAAGTTTTCCGGCTTTCTGCTG  4500
86. CGTCCACTGGAGGCTTCCTTCCGGCGCCCGCGTGCC  3590
87. GCGCCGGAAGCAGAGACGCGTTTCGGGAGGAAGGTG  3580
88. CATCCTTGGCATTTCCTCTGAGGAAGCTCGCACCCC  3550
89. GGACAGGGACCGGATGGGAGGGGAAGTCGATGCTTG  3430
90. ACCCCCTGGCGGATGCTGTGTGTTTCCTGTGCTTAG  3420
91. CTATGGTAGGAAACCCAGAAAACAGGAAGTGGCCTC  3030
92. CCCAGCTAAAGGAAGTCTGGCACTTCCTCTCCTCAA  2990
93. CAATTGAGGAAACAGGACCAAAGACAGGAAATGGCT  2860
94. ATCACCAGCCTTCCTGTGGGACCGGAAAGGCAGTAG  2720
95. GGGTGCGGAAACGCGGCAGCCGCGGCCGGATGCTGC  2710
96. TAGTCCTGAAACTTCCTCTGCTTCCTCCTCCTGCCC  2700
97. ACTGCCTTCCTGGCCTGGTGGTGAGAGGAAGTCGGG  2260
98. ATCTGCAGGATGTAAGAAGAATAGAAGGAAGCTGGG  1930
99. GGTGTTCCGGACCCGCGCGGTGCGGGGAGGAAGGCC  1700
100. TCAGTGGGCGGAAGAGGTGGCCCCGGATGCTGCGGC  1430
101. TGAGGCGGTTTCCTCGGCGCCTTTTCCGGCAGCGGC  1360
102. CTGGGGGTCCGGATGCTTTGCGTTTCCCAGCAGTTG  1230
103. CAGCTAGGCTTCCTTCTCCTCCCTTCCTGTGCCTCC  1100
104. TGCCACCACACCAGGATGCTTCCGTCTTTGAAGGCA  1030
105. GCACCAAGGGAAGTGGTTAAAACAGGAAGACCCGCT  919
106. GGACTTCCCAACTAGACAGACCAAATGAGGAAGTTG  880
107. GGTCCGGAAGGGAGGAGAACACAAGCAGGATATAAC  860
108. CCTGAGTTTCCTTGTCTGGAGCTGCAGGATATTTGT  800
109. AAAGCGCATTGCGGATGGCAATTCCGGTGCGTCATT  732
110. CGAGGCGGTCGCGGAAGTAGAGGAAGCCTTCGCGGT  686
111. AAGGGAATCTGGGAAATGTAGTTTCCTGCAATCCAG  540
112. GCAGGAGACGGAAGATGCATGGGTTTCCTGGCGCGC  424
113. GACAGGAAGGCTACAGGCTGCCTGTGGCTTCCGTGT  386
114. GGAGGAGGCGGAGGAAACCCGGAAAAGGGGCCGCGC  382
115. GGTGCTCACGGATGCTACGCTTGTTCCTGTCTCCTC  370
116. TCATCTCTCCTGCAGGAAGGAAGTCCTGCCTCCCAC  315
117. GGTTGGTGATTGGCAGGATCCTGGTATCCGCTAACA  278
118. TGTTATTGGACAACTTCCAGGAAAACATCCTCAAGA  273
119. GTAATACTTCGGGGAAATGCAGGATGCAGCTGCTGC  243
120. AGCCCAAGCGCGGAAGAGGGCGGAAGGAGAACCCCT  240
121. TCAATTTCTCATTTCCCTGGAGGAAGCCCATAAAGT  217
122. ACATAAGACATGAGGATGTCTTCCTGACTTGCGTCC  208
123. AGCAGGAAGGACCTCAGTCCTCCAGTGCGGATGCTG  207
124. GTTATGATAACGGAACTACAGTTCCTCCAGGATGGA  195
125. CGGGCGGAAAGGGAGCTAGAGCATTCTGGGAAATGG  178
